According to the supplement of paper PMC10127200:
Where a name gives a salt, the structure may show the parent alone.

Columns and labels:
Test in all cases: Euclidean distance of Cell Painting phenotypic profile (signed KS, 77 features) to DMSO centroid (dimensionless distance); 5 or 10 uM (library dependent); higher = stronger phenotypic change vs DMSO (phenoactivity)
Settings in all cases: 48 h
786-O = test system: 786-O
Method in brief: (§1)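 Phenoactivity is computed as Euclidean distance to the median vehicle profile. The profiles, drawn from 77 Harmony features scored as signed Kolmogorov-Smirnov statistics versus same-plate vehicle wells, were corrected for plate position, correlation-weighted and replicate-averaged at the top dose. Stained cells were imaged confocally at 20X (9 fields/well) after 48 h with library compounds at 10 or 5 uM, 0.1% DMSO final, in five cancer lines and a healthy fibroblast line.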

A549 = test system: A549
Method in brief: as §1

DU145 = test system: DU145
Method in brief: as §1

FB = test system: FB
Method in brief: as §1

HEPG2 = test system: HEPG2
Method in brief: as §1

OVCAR4 = test system: OVCAR4
Method in brief: as §1

SMILES	Euclidean distance (786-O)	Euclidean distance (A549)	Euclidean distance (DU145)	Euclidean distance (FB)	Euclidean distance (HEPG2)	Euclidean distance (OVCAR4)
CN[C@H]1CN(c2ccc3c(=O)c(C(=O)O)cn(-c4nccs4)c3n2)C[C@@H]1OC [Voreloxin (SNS-595) hydrochloride]	3.32	3.76	2.41	3.35	2.43	3.8
COc1cccc(-c2cc(=O)c3ccccc3o2)c1N	1.16	1.4	0.841	0.911	1.94	0.844
CC(C(=O)O)c1cccc(Oc2ccccc2)c1 (stereo not drawn) [Fenoprofen Calcium]	0.95	0.634	0.599	0.997	1.16	1.97
C=C1CCN([C@H](C)[C@](O)(Cn2cncn2)c2ccc(F)cc2F)CC1 [Efinaconazole]	0.843	0.567	0.723	0.84	0.73	0.881
COc1ccc2c(Oc3ccc(NC(=O)c4c(C)n(CC(C)(C)O)n(-c5ccccc5)c4=O)nc3)ccnc2c1	1.16	1.01	1.02	3.08	0.897	0.976
CCOc1ccccc1OC(c1ccccc1)C1CNCCO1 (stereo not drawn) [Reboxetine mesylate]	1.05	0.873	2.32	0.844	2.49	0.786
S=C(NCc1ccc2c(c1)OCO2)N1CCN(c2ncnc3c2oc2ccccc23)CC1 [Amuvatinib (MP-470)]	1.2	1.72	1.25	1.07	2.14	1.2
Cc1cc(OCCCS(C)(=O)=O)cc(C)c1-c1cccc(COc2ccc3c(c2)OC[C@H]3CC(=O)O)c1	1.05	1.02	1.26	2.38	1	1.88
Cc1c(Cl)cccc1Nc1ccccc1C(=O)O [Tolfenamic Acid]	1.28	0.83	0.762	0.742	0.5	1.19
COc1cc([C@@H]2c3cc4c(cc3[C@@H](O[C@@H]3O[C@@H]5CO[C@@H](c6cccs6)O[C@H]5[C@H](O)[C@H]3O)[C@H]3COC(=O)[C@H]23)OCO4)cc(OC)c1O [Teniposide]	2.74	3.77	4.38	3.23	3.39	3.66
Cn1cc(-c2ccc3nnc(C(F)(F)c4ccc5ncccc5c4)n3n2)cn1	0.466	2.03	0.962	1.2	0.706	1.08
COCCc1ccc(OCC(O)CNC(C)C)cc1 (stereo not drawn) [Metroprolol succinate]	0.936	0.527	0.62	1.14	0.935	1.9
CC(C)OC(=O)CCC/C=C\C[C@@H]1[C@@H](CC[C@@H](O)CCc2ccccc2)[C@H](O)C[C@@H]1O [Latanoprost]	1.13	0.914	0.738	1.14	0.925	1.15
CN(C)CCN1C(=O)c2cccc3cc(N)cc(c23)C1=O [Amonafide]	3.45	4	2.47	3.29	4.06	3.48
Cc1cc(-c2ccc(/N=N/c3ccc4c(S(=O)(=O)O)cc(S(=O)(=O)O)c(N)c4c3O)c(C)c2)ccc1/N=N/c1ccc2c(S(=O)(=O)O)cc(S(=O)(=O)O)c(N)c2c1O [Evans Blue]	0.929	0.808	0.955	1.65	0.481	1.37
CNC(=O)c1nn(C)c2c1C(C)(C)Cc1cnc(Nc3ccc(N4CCN(C)CC4)cc3)nc1-2	2.4	3.03	2.9	3.36	2.65	2.9
CCCCCCCN(CC)CCCC(O)c1ccc(NS(C)(=O)=O)cc1 (stereo not drawn) [Ibutilide Fumarate]	1.19	0.555	1.13	1.27	1.2	1.47
C[C@@H]1NC(=O)[C@@H](N)CNC(=O)[C@H](C2CCNC(=N)N2)NC(=O)/C(=C/NC(N)=O)NC(=O)[C@H](CNC(=O)CC(N)CCCN)NC1=O.N=C1NCC[C@H]([C@@H]2NC(=O)/C(=C/NC(N)=O)NC(=O)[C@H](CNC(=O)C[C@@H](N)CCCN)NC(=O)[C@H](CO)NC(=O)[C@@H](N)CNC2=O)N1 [Capreomycin Sulfate]	0.925	0.995	1.37	1.11	0.78	1.14
O=c1ccn([C@@H]2O[C@H](COP(=O)(O)OP(=O)(O)OP(=O)(O)OP(=O)(O)OC[C@H]3O[C@@H](n4ccc(=O)[nH]c4=O)[C@H](O)[C@@H]3O)[C@@H](O)[C@H]2O)c(=O)[nH]1 [Diquafosol Tetrasodium]	0.977	0.68	0.599	1.1	0.787	1.2
CO/N=C(\C(=O)N[C@@H]1C(=O)N2C(C(=O)O)=C(CSC(=O)c3ccco3)CS[C@H]12)c1csc(N)n1 [Ceftiofur]	0.442	0.362	0.719	0.698	1.81	1.07
O=C1OC(CN2CCOCC2)CN1/N=C/c1ccc([N+](=O)[O-])o1 (stereo not drawn) [Furaltadone HCl]	0.929	1.35	1.24	1.24	0.808	2.22
COc1nc2ccc(Br)cc2cc1[C@@H](c1ccccc1)[C@@](O)(CCN(C)C)c1cccc2ccccc12 [Bedaquiline]	1.63	1.17	1.33	0.823	0.496	0.927
O=c1cc(-c2cccc3c2Sc2ccccc2S3)oc(N2CCOCC2)c1	0.999	0.525	0.839	1.33	1.72	1.14
COCCCC/C(=N\OCCN)c1ccc(C(F)(F)F)cc1 [Fluvoxamine maleate]	1.27	0.895	0.762	1.25	1.1	1.58

SMILES	Euclidean distance (786-O)	Euclidean distance (A549)	Euclidean distance (DU145)	Euclidean distance (FB)	Euclidean distance (HEPG2)	Euclidean distance (OVCAR4)
CCC[C@H](NC(=O)[C@@H]1[C@H]2CCC[C@H]2CN1C(=O)[C@@H](NC(=O)[C@@H](NC(=O)c1cnccn1)C1CCCCC1)C(C)(C)C)C(=O)C(=O)NC1CC1 [Telaprevir (VX-950)]	1.35	1.63	1.2	0.968	0.621	1.3
COc1cc(C(=O)NS(=O)(=O)c2ccccc2C)ccc1Cc1cn(C)c2ccc(NC(=O)OC3CCCC3)cc12 [Zafirlukast]	0.974	1.5	1.22	1.21	0.548	1.34
CCCCN(Cc1ccc(C(=O)NO)cc1)C(=O)Nc1ccccc1 [Nexturastat A]	1.18	1.83	2.03	3.14	1.55	2.05
Cn1cnc2c(F)c(Nc3ccc(Br)cc3F)c(C(=O)NOCCO)cc21	2.04	2.89	2.61	3.82	1.63	1.91
CN(C)C(=O)C(CCN1CCC(O)(c2ccc(Cl)cc2)CC1)(c1ccccc1)c1ccccc1 [Loperamide HCl]	1.64	2.14	1.81	1.85	2.35	1.42
C=CCc1cccc(/C=N/NC(=O)CN2CCN(Cc3ccccc3)CC2)c1O	2.25	2.14	1.28	1.79	2.31	2.68
COc1cc(C(C)=O)ccc1OCCCN1CCC(c2noc3cc(F)ccc23)CC1 [Iloperidone]	1.83	1.43	0.93	1.43	0.503	1.87
CN/C(=N\CCSCc1nc[nH]c1C)NC#N [Cimetidine]	0.94	0.861	0.762	0.864	0.95	1.25
O=C(NC1CCNCC1)c1n[nH]cc1NC(=O)c1c(Cl)cccc1Cl	3.37	3.2	2.81	4.13	2.47	3.69
N=C(N)NCCC[C@H](N)C(=O)O [L-Arginine HCl (L-Arg)]	1.3	0.522	0.828	0.796	0.566	1.14
CN1CCC(OC(c2ccccc2)c2ccccc2)CC1 [Diphenylpyraline hydrochloride]	0.93	0.611	2.19	1.17	0.532	0.876
COC1=CC(c2cc3ccccc3[nH]2)=N/C1=C\c1[nH]c(C)cc1C [Obatoclax Mesylate (GX15-070)]	4.8	4.59	2.78	4.82	3.8	3.71
Clc1ccc(CCCOCCCN2CCCCC2)cc1 [Pitolisant hydrochloride]	0.716	0.836	0.816	0.98	0.955	0.758
CC(CCc1ccccc1)NCC(O)c1ccc(O)c(C(N)=O)c1 (stereo not drawn) [Labetalol HCl]	1.08	0.727	0.701	1.03	0.361	1.22
CCOC(=O)[C@H](CCc1ccccc1)N[C@@H](C)C(=O)N1Cc2cc(OC)c(OC)cc2C[C@H]1C(=O)O [Moexipril HCl]	1.48	1.49	1.02	0.74	2.35	1.78
CC(N)C12CC3CC(CC(C3)C1)C2 (stereo not drawn) [Rimantadine Hydrochloride]	1.07	0.924	0.781	1.07	0.658	1.17
N[C@H](C(=O)O)[C@H](O)c1ccc(O)c(O)c1 [Droxidopa]	0.967	0.876	0.724	0.744	1.01	0.873
CCc1nc(C(N)=O)c(Nc2ccc(N3CCC(N4CCN(C)CC4)CC3)c(OC)c2)nc1NC1CCOCC1 [Gilteritinib (ASP2215)]	2.93	3.06	3.49	3.66	3.86	2.89
CN1CCOC(c2ccccc2)c2ccccc2C1 (stereo not drawn) [Nefopam HCl]	1.21	0.668	0.813	1.07	0.77	1.29
COc1cccc2c1C(=O)c1c(O)c3c(c(O)c1C2=O)C[C@@](O)(C(=O)CO)C[C@@H]3O[C@H]1C[C@H](N)[C@H](O[C@@H]2CCCCO2)[C@H](C)O1 [Pirarubicin]	3.6	4.43	3.47	4.28	4.37	4.83
O=C(Nc1ccc(OC(F)(F)F)cc1)c1sccc1NCc1ccnc2ccccc12	1.19	2.11	1.25	1.38	0.977	1.41
Cc1cc(C)c(/C=C2\C(=O)Nc3ccccc32)[nH]1 [Semaxanib (SU5416)]	2.05	1.16	1.09	1.08	0.527	0.885
CCCOc1ccc2c(c1)CC[C@@H]1[C@@H]2CC[C@]2(C)[C@@H](OC)CC[C@@H]12 [Promestriene]	1.13	0.797	0.94	1.24	0.764	1.01
Cc1ccc(C)c(OCCCC(C)(C)C(=O)O)c1 [Gemfibrozil]	1.23	0.801	1.51	1.06	1.97	1.02
